These results are taken from PubChem BioAssay AID1671463 (Sanford-Burnham Center for Chemical Genomics, 2021).

The campaign covered roughly 370,000 compounds. About 520 (0.14%) were called active. Only a selection was taken, and actives are over-represented in it overall. A number with no mark means an inactive call. Cut-off read from the data, not from the text of the source: active = activation above about 40%; inactive = the rest.

The target of the test is Atrial natriuretic peptide receptor 1 (Homo sapiens) (UniProt P16066). The test can be described thus: GC-A stimulated cGMP production enhancers – HEK293 GC-A cells, cGMP TR-FRET, EC30 ANP, primary screen (AID 1671463). Conditions: at 10 µM, stronger effect = higher value, 0% at EC30 ANP, 100% saturating ANP.
Sequence of Atrial natriuretic peptide receptor 1 (Homo sapiens) (P16066 whole entry, looked up): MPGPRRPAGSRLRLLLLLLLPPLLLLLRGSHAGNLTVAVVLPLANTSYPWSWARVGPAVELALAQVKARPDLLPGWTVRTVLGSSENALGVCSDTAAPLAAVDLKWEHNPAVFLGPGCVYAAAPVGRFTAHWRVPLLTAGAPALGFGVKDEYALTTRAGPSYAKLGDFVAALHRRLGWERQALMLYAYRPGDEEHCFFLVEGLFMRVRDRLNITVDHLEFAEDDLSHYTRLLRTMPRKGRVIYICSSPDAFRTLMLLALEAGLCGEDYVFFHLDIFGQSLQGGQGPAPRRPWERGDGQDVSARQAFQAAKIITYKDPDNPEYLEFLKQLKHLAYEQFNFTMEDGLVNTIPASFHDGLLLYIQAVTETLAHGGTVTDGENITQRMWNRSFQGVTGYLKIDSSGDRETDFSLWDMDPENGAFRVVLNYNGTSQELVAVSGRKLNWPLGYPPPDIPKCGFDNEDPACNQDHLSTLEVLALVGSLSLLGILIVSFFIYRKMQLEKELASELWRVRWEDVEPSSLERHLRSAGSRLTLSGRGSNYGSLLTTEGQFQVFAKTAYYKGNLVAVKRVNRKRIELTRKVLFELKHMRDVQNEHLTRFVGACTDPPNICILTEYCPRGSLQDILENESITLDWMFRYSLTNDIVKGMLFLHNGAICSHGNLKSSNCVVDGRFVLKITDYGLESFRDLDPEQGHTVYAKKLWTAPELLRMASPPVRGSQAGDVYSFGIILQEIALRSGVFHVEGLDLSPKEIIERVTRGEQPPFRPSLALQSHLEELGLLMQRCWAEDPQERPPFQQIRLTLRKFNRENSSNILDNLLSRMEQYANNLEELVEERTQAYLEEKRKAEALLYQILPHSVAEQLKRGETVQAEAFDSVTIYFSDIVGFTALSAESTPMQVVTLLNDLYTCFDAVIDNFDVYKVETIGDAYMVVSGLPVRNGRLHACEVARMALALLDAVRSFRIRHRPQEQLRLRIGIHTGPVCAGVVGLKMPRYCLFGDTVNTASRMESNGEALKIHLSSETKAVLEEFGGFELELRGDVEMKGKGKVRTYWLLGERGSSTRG
On to `COc1ccc(CCNC(=O)c2ccc(NC(=O)CC3SC(N4CCCCC4)=NC3=O)cc2)cc1OC` (stereo not drawn), for which the activation is -0.61%.

Turning to `Cc1[nH][nH]c(=O)c1C(c1ccc(-c2ccc(Cl)cc2)o1)c1c(C)[nH][nH]c1=O`, the activation was 3.79%.

`O=C1CCCCC1Sc1ccc(Cl)cc1[N+](=O)[O-]` (stereo not drawn): the activation is -7.33%.

`O=C(Nc1ccon1)c1nc[nH]c1C(=O)NCc1ccccc1`: the activation is -0.12%.

In the case of `Cc1ccc(C(=O)NCC(=O)NCc2cc(=O)n(C)c(=O)n2C)cc1`, the activation is 1.88%.

For `O=C(CN1C(=O)c2ccc([N+](=O)[O-])cc2C1=O)Nc1nnc(C2CC2)s1`, the activation was 5.52%.

For `Cc1nc(-c2ccc(Cl)cc2)sc1C1(C)CC(c2ccccc2F)=NO1` (stereo not drawn), the activation was 2.63%.

In the case of `Cc1nc(Cl)c2oc3ccccc3c2n1`, the activation was 41.1% (active).

With `COc1ccc(NC(=O)CN(C)C(=O)Cc2coc3cc(C)c(C)cc23)cc1`, the activation was 0.74%.

On to `Cc1ccc(NC(=O)CN(C)C(=O)COC(=O)C(C)(C)Oc2ccc(Cl)cc2)cc1`, for which the activation was -1.24%.

`CCN(CC(=O)Nc1cc(Cl)ccc1C)C(=O)CSCc1ccc(C)cc1`: the activation was -0.6%.

For `CC(C)=CCN1CCN(Cc2ccc(Oc3ncccn3)cc2)CC1CCO` (stereo not drawn), the activation is -0.64%.

Consider `CCCCCn1c(SCCC(C)C)nc2c1c(=O)[nH]c(=O)n2C`, for which the activation was 1.84%.

As to `CC(C)c1cc(C(N)=O)c(NC(=O)c2cccc(COc3ccc(Br)cc3)c2)s1`, the activation was -1.61%.

For the compound `COC(=O)CN1C(=O)[C@H]2[C@@H](C3CC3)N3C(=O)CN(Cc4ccc(-c5ccccc5)cc4)C(=O)[C@@]3(Cc3ccccc3)[C@H]2C1=O`, the activation is 4.81%.

Turning to `C/C(Cl)=C\Cn1c(Nc2cccc(C)c2)nc2c1c(=O)n(C)c(=O)n2C`, the activation is 51.1% (active).

`NC(=O)C1=C[C@H](c2csc3ccccc23)C[C@H](OCc2ccc(CO)cc2)O1`: the activation is -0.65%.

As for `Nc1ccc(N=Nc2ccccc2Cl)c(N)n1`, the activation is 38.8%.

Turning to `COc1ccc(N(CCC#N)S(=O)(=O)c2ccc(Cl)cc2)cc1`, the activation was -7.67%.

With `CC12CN(NC(=O)c3ccc(Cl)cc3)C3(C#N)CC1CCC23C` (stereo not drawn), the activation was 0.43%.

On to `Cc1noc(C)c1COC(=O)COc1ccc(-c2ccccc2)cc1`, for which the activation is 42% (active).

As for `C#CCOc1ccc(/C=C2/C(=O)ON=C2C)cc1OCC`, the activation is 43.3% (active).

With `CC(C)Oc1ccc(C(CC(=O)N2CCOCC2)C(C)C)cc1` (stereo not drawn), the activation is -1.14%.

`CCN(CC)S(=O)(=O)c1ccc(CNC(=O)CN2C(=O)NC3(CCc4ccccc43)C2=O)cc1` (stereo not drawn): the activation is -0.1%.

Turning to `O=C(c1ccc(CS(=O)Cc2ccccc2Cl)o1)N1CCN(c2ccccc2)CC1` (stereo not drawn), the activation was -8.64%.

With `Cc1ccc(N2C(=O)C3C4C=CC(CC4)C3C2=O)cc1Cl` (stereo not drawn), the activation is 2.95%.

Take `CCOc1ccccc1N1CCN(C(=S)Nc2ccc(S(N)(=O)=O)cc2)CC1`: the activation is 2.84%.

As for `CSCC[C@H](NC(=O)NC1CCCC1)C(=O)O`, the activation was 0.42%.

`CCN(CC)C(CNC(=O)CSc1nnnn1-c1cccc(F)c1)c1ccco1` (stereo not drawn): the activation is 2.86%.

As for `O=C1C=CC(=O)N1c1ccc(N2CCCCC2)cc1`, the activation was 50.5% (active).

For `CN1C[C@]2(C=C3CCCCC3n3c(=O)n(-c4ccccc4)c(=O)n32)N=C1NC(=O)c1ccccc1` (stereo partly drawn), the activation was -1.71%.

In the case of `Nc1c(-c2cccc(Cl)c2)cnn1-c1cccc([N+](=O)[O-])c1`, the activation is -2.54%.

Regarding `Cc1ccc(C(c2nnnn2CS(=O)(=O)c2ccc(C)cc2)N2CCC(C)CC2)cc1` (stereo not drawn), the activation is -0.04%.

On to `C#CCOc1ccccc1/C=C1/C(=O)ON=C1C`, for which the activation is 25.7%.

Take `CC(C)c1cc(C(=O)O)on1`: the activation is -0.6%.

In the case of `COc1ccc(CCNC(=O)COc2ccc3c(c2)OCO3)cc1`, the activation is -3.12%.

As for `COc1ccc(C#CCNCc2ccc(OC)cc2OC)cc1`, the activation is -0.15%.

Turning to `Cc1csc(NC(=O)C2CCCN2C(=O)OCC(C)C)n1` (stereo not drawn), the activation is -0.58%.

For the compound `Cc1nn(Cc2ccccc2)c(C)c1C(=O)N1CCN(CC(=O)Nc2ccccc2Cl)CC1`, the activation is 4.37%.

For the compound `CCc1ccc(Oc2coc3cc(O)ccc3c2=O)cc1`, the activation is 9.73%.

For the compound `COc1ccc(CN2CC[C@H]3C=CC[C@@H](C(=O)N4CCOCC4)[C@H]3C2=O)cc1OC`, the activation was 1.45%.

Consider `Cc1ccc(Cn2c(=N)c(S(=O)(=O)c3ccc(C)cc3)cc3c(=O)n4ccccc4nc32)cc1`, for which the activation is 0.3%.

On to `Cc1ccsc1C1C(C#N)=C(N)OC2=C1C(=O)CC(C)(C)C2` (stereo not drawn), for which the activation is 1.86%.

For `Cc1cc(C)c(C#N)c(SCS(=O)c2ccc(C(C)(C)C)cc2)n1` (stereo not drawn), the activation was 4.18%.

For the compound `C=CCOc1ccc(/C=N/NC(=O)C(C)Sc2ccccn2)cc1OCC` (stereo not drawn), the activation was 1.12%.

Consider `O=C1/C(=C\c2ccc([N+](=O)[O-])cc2)CS(=O)(=O)C/C1=C/c1ccc([N+](=O)[O-])cc1`, for which the activation was 43.4% (active).

Consider `CCOC(=O)c1cccc(NC(=O)C2CCCN(S(=O)(=O)c3cnc[nH]3)C2)c1` (stereo not drawn), for which the activation is 1.55%.

As for `CCn1nc(C(=O)NNC(=O)C2CSC3(C)CCC(=O)N23)c2ccccc2c1=O` (stereo not drawn), the activation is -1.32%.

On to `O=C(Cn1nnc(-c2ccc3c(c2)OCO3)n1)NCc1ccco1`, for which the activation is -5.64%.

With `COc1cc(CNc2ncn[nH]2)ccc1OCc1ccccc1C`, the activation is 0.42%.

For the compound `Cc1oc2cc3oc(=O)ccc3cc2c1C`, the activation was -1.91%.

As to `COC(=O)c1c(NC(=O)COc2ccc(Cl)cc2Cl)sc2c1CC(C)(C)NC2(C)C`, the activation is 6%.

`CCC(=O)Nc1c(C)n[nH]c1C`: the activation was -1.11%.

As to `CCCCCCCCN1C(=O)[C@@H](CC(=O)NCc2ccccc2)C[C@@]2(C(=O)OC)C1=C[C@H](C(C)(C)C)O[C@@H]2C`, the activation is 2.65%.

In the case of `COCCCNC(NC(=O)c1ccc(OC)cc1)C(Cl)(Cl)Cl` (stereo not drawn), the activation is -6.96%.

With `CCCn1nnnc1NC(=O)COc1ccc(Cl)cc1C`, the activation is 0.54%.

Take `O=C(COC(=O)CSc1nnc(-c2ccc(Cl)cc2)o1)Nc1cc(Cl)cc(Cl)c1`: the activation is 60.5% (active).

For the compound `CC#CC[N+](C)(C)CCCCCC`, the activation is 1.8%.
